Potency data for 28 compounds are collected here from PubChem BioAssay (Tox21).

Records with an inconclusive call do not appear. Activity calls are given as the source filed them. Unless noted, calls follow the shape of the dose curve; as a rule, active = well fitted curve in the direction sought with a large enough effect in the repeat runs; inconclusive = weak or mixed curves; inactive = no such curve, though single readings can be large; an effect the other way counts as inactive or inconclusive.

The nature of assay [1]: qHTS assay to identify small molecule antagonists of the estrogen related receptor (ERR) signaling pathway - cell viability counter screen (AID 1224818).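 Also: series mostly up to about 46 µM; viability measured after 17.5 h of compound exposure.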 The procedure, abridged: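 ERR reporter cells plated 6 h at 37 C/5% CO2, then compounds in DMSO pin-transferred and incubated 17.5 h at 37 C. Viability read as CellTiter-Fluor fluorescence after 30 min at 37 C.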
For orientation: qHTS replaces the single test concentration by a dilution series.

A short description of assay [2]: qHTS assay to identify small molecule antagonists of the estrogen related receptor (ERR) signaling pathway (AID 1224819;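 also: luminescence from an ERR-driven luciferase reporter measured with One-Glo reagent; series mostly up to about 46 µM; nearly all actives have a fitted effect of over 50% in size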). In short, it runs like this: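 ERR reporter cells were plated at 2,000 cells/well and left 6 h at 37 C/5% CO2 before pin-tool transfer of compounds in DMSO. After 18 h at 37 C, One-Glo was added and luminescence was read 30 min later at room temperature.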

The nature of assay [3]: qHTS assay to identify small molecule agonists of the estrogen related receptor (ERR) signaling pathway (AID 1224820). Also: potency is read from the fitted curve at half-maximal effect. In short, it runs like this: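 Cells: ERR line from NTP, 2,000/well. Pre-incubation 6 h, 37 C/5% CO2. Compound (DMSO) pin transfer, 18 h 37 C. One-Glo, 30 min RT, luminescence.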
For assay [4], the system named is estrogen-related receptor alpha (ERRalpha) with PGC-1alpha coactivator, human. Nature of the assay: qHTS assay to identify small molecule antagonists of the estrogen related receptor signaling pathway with the pleiotropic PPARgamma coactivator (PGC) (AID 1224821; calls by dose curve;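 also: series mostly up to about 46 µM; lower luminescence signal means antagonism of PGC/ERR signalling; nearly all actives have a fitted effect of over 50% in size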). In short, it runs like this:
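Luminescent read-out (One-Glo, 30 min at room temperature) following 18 h treatment of PGC/ERR cells at 37 C with compounds delivered in DMSO. Cells had settled 6 h at 37 C/5% CO2 before dosing.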

Assay [5] can be described thus: qHTS assay to identify small molecule antagonists of the estrogen related receptor signaling pathway with the pleiotropic PPARgamma coactivator (PGC) cell viability counter screen (AID 1224822; also: series mostly up to about 46 µM). In short, it runs like this:
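PGC/ERR cells were seeded at 2,000 cells/well, rested 6 h at 37 C/5% CO2, then given compounds in DMSO by pin tool and incubated 17.5 h at 37 C. Viability came from CellTiter-Fluor fluorescence after 30 min.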

A short description of assay [6]: qHTS assay to identify small molecule agonists of the retinoic acid receptor (RAR) signaling pathway (AID 1159553). In short, it runs like this:
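C3RL4 cells carrying a RARE luciferase reporter were plated overnight at 37 C, then exposed to compounds in DMSO for 6 hr at 37 C and 5% CO2. Luminescence was read 30 min after luciferase reagent addition at room temperature.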

The nature of assay [7]: qHTS assay to identify small molecule antagonists of the estrogen related receptor (ERR) signaling pathway from Tox21 library - cell viability counter screen (AID 1224834). Also: nearly all actives have a fitted effect of over 30% in size. Also: potency is read from the fitted curve at half-maximal effect. In short, it runs like this: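 ERR reporter cells were plated 6 h before compound addition, then exposed to test compounds in DMSO for 17.5 h at 37 C. Viability was read as CellTiter-Fluor fluorescence after a 30-minute incubation at 37 C.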

In assay [8] the target is Luciferin 4-monooxygenase (Photinus pyralis) (UniProt P08659). Kind of assay: qHTS assay to identify small molecule inhibitors of firefly luciferase (AID 1224835). Also: series mostly up to about 120 µM; nearly all actives have a fitted effect of over 25% in size. In short, it runs like this: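 Inhibition of purified Photinus luciferase is measured by luminescence. Substrate levels (D-luciferin, ATP) sit at their KM values. Each compound is tested in a concentration series.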

The nature of assay [9]: qHTS assay to identify small molecule agonists of the constitutive androstane receptor (CAR) signaling pathway - cell viability counter screen (AID 1224836). Also: series mostly up to about 92 µM; nearly all actives have a fitted effect of over 45% in size. The procedure, abridged: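 Using CellTiter-Fluor, viability of HepG2 cells harbouring hCAR and CYP2B6-2.2kb was measured following 23 h incubation with a 15-concentration compound series plus PK11195 (0.75 uM final).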

Assay [10] can be described thus: qHTS assay to identify small molecule agonists of the estrogen related receptor signaling pathway with the pleiotropic PPARgamma coactivator (PGC) (AID 1224823). Also: potency is read from the fitted curve at half-maximal effect. In short, it runs like this: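 Steps: plate PGC/ERR cells at 2,000 cells/well; incubate 6 h, 37 C/5% CO2; pin-transfer compounds (DMSO); incubate 18 h, 37 C; add One-Glo; 30 min RT; read luminescence.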

Sequence of Luciferin 4-monooxygenase (Photinus pyralis) (P08659 whole entry, looked up): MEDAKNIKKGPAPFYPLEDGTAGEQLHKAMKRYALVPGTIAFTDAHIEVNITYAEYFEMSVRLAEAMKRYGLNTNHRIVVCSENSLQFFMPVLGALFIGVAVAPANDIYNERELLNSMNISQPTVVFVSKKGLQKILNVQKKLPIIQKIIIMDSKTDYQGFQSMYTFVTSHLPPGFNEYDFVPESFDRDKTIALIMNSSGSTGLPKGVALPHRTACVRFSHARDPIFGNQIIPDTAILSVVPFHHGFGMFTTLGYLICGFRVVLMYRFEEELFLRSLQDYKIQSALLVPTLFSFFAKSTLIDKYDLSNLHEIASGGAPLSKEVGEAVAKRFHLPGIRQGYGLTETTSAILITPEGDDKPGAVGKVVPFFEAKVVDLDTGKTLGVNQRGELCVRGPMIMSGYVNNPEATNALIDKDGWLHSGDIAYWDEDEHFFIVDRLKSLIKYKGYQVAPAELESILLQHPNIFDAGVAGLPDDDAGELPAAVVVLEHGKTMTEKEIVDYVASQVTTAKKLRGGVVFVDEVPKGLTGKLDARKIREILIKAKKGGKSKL

Regarding `COC(=O)C(C)(N)Cc1ccc(O)cc1` (stereo not given), the Potency result in [1], in [2], in assay [3], in assay [4] and in assay [5] was “inactive” throughout.
As for `CCOC(=O)C(C)Oc1cccc2c(=O)n(CC(=O)Nc3ccc4c(c3)OCCO4)ccc12` (stereo not given), the Potency entry in assay [1], in [2], in [3], in assay [4] and in assay [5] was “inactive” in each case.
Consider `CCCCCCCCCCCCCCCCC(C(=O)O)C(O)(CC(=O)O)C(=O)O` (stereo not given), for which the Potency result in assay [6], in assay [7], in assay [8] and in assay [9] was “inactive” throughout.
With `C=CC1(C)CC(=O)C2(O)C(C)(O1)C(OC(C)=O)C(O)C1C(C)(C)CCC(O)C12C` (stereo not given), the Potency result in assay [1] is “inactive”.
As to `NC(=O)c1cccc(N)c1`, the Potency result in [1], in assay [2], in [3], in assay [4] and in [5] was “inactive” in each case.
Regarding `CCCCCCCCCCCCCCCCCCNC(=O)OC1CCN(C(=O)OC[C@H](COC(=O)N(Cc2cccc[n+]2CC)C(=O)c2ccccc2OC)OC)CC1`, the Potency result in [6], in assay [8] and in [9] was “inactive” throughout. In addition, the Potency in [7] was 26.6 µM (active).
Turning to `C1CCc2nnnn2CC1`, the Potency entry in [1], in assay [2], in assay [3], in assay [4] and in assay [5] was “inactive” throughout.
As for `CCCn1c(=O)c2[nH]c(-c3ccc(S(=O)(=O)O)cc3)nc2n(CCC)c1=O`, the Potency result in assay [1], in assay [2], in assay [3], in assay [4], in assay [5] and in assay [10] was “inactive” throughout.
For the compound `N=C(N)SCCc1cnc[nH]1`, the Potency result in [1], in assay [2], in [3], in [4], in assay [5] and in assay [10] was “inactive” in each case.
Turning to `CC(=O)O[C@H]1CC2(C)[C@@H](C[C@@H](O)[C@H]3[C@@]4(C)CC[C@@H](O)[C@@H](C)[C@@H]4CC[C@@]32C)C1=C(CCC=C(C)C)C(=O)O` (stereo not given in full), the Potency entry in assay [1], in assay [2], in assay [3], in [4], in assay [5] and in [10] was “inactive” in each case.
With `Nn1nnc2ccccc21`, the Potency result in assay [1], in [2], in assay [3], in assay [4], in assay [5] and in assay [10] was “inactive” in each case.
As to `Nc1ncnc2c1ncn2[C@@H]1O[C@H](COP(=O)(O)OP(=O)(O)OP(=O)(O)OP(=O)(O)OC[C@@H]2O[C@H](n3cnc4c(N)ncnc43)[C@@H](O)C2O)C(O)[C@H]1O` (stereo not given in full), the Potency entry in assay [1], in [2], in assay [3], in assay [4] and in assay [5] was “inactive” throughout. In addition, the Potency in [10] is 15 µM (active).
On to `CC(=O)NCCc1c[nH]c2ccc(O)cc12`, for which the Potency result in [1], in assay [2], in assay [3], in [4], in assay [5] and in assay [10] was “inactive” in each case.
Take `O=[N+]([O-])c1ccc(CSc2ncnc3c2ncn3[C@@H]2O[C@H](CO)C(O)[C@H]2O)cc1` (stereo not given in full): the Potency entry in [1], in assay [2], in assay [3], in assay [4], in assay [5] and in [10] was “inactive” throughout.
With `COC(=O)C1=CO[C@@H](O)[C@@H]2C(CO)=CC[C@H]12`, the Potency result in assay [1], in assay [2], in assay [3], in [4], in [5] and in assay [10] was “inactive” in each case.
As for `NC1(C(=O)O)CCc2cc(C(=O)O)ccc21` (stereo not given), the Potency result in assay [1], in [2], in assay [3], in assay [4], in assay [5] and in assay [10] was “inactive” throughout.
Take `CS(=O)(=O)c1ccc(-n2nc(C(F)(F)F)cc2-c2ccc(F)cc2)cc1`: the Potency result in assay [1], in assay [2], in [3], in assay [4], in assay [5] and in [10] was “inactive” throughout.
With `CCCCCCCCCCCCCCSCC(=O)O`, the Potency entry in [1], in assay [2], in [3], in [4], in [5] and in assay [10] was “inactive” throughout.
As for `CC[C@H]1OC(=O)[C@H](C)[C@@H](O[C@H]2C[C@@](C)(OC)[C@@H](O)[C@H](C)O2)[C@H](C)[C@@H](O[C@@H]2O[C@H](C)C[C@H](NC)[C@H]2O)[C@](C)(O)C[C@@H](C)CN(C)[C@H](C)[C@@H](O)[C@]1(C)O`, the Potency result in assay [1], in assay [2], in assay [3], in assay [4], in [5] and in assay [10] was “inactive” throughout.
`Cc1cccc(C#Cc2ccccc2)n1`: the Potency result in assay [1], in assay [2], in assay [4] and in assay [5] was “inactive” throughout. The Potency in assay [3] was 12.8 µM (active); in assay [10] it was 9.44 µM (active).
For the compound `CCCCS(=N)(=O)CCC(N)C(=O)O` (stereo not given), the Potency entry in assay [1], in [2], in [3], in assay [4], in [5] and in assay [10] was “inactive” throughout.
As to `NCCCS(=O)(=O)O`, the Potency entry in assay [1], in assay [2], in assay [3], in assay [4], in assay [5] and in assay [10] was “inactive” in each case.
Take `NC1(C(=O)O)CC1`: the Potency entry in assay [1], in [2], in assay [3], in assay [4], in assay [5] and in assay [10] was “inactive” throughout.
As to `CC1(C)CCC(NC(=O)[C@@H](N)CCC(=O)O)CC1`, the Potency entry in assay [1], in [2], in assay [3], in assay [4], in assay [5] and in assay [10] was “inactive” each time.
Turning to `CC[N+](CC)(CC)CC(=O)Nc1c(C)cccc1C`, the Potency result in assay [1], in [2], in [3], in [4], in assay [5] and in assay [10] was “inactive” in each case.
As to `NC(=O)CNCCC(c1ccccc1)c1ccccc1`, the Potency entry in [1], in assay [2], in [3], in [4], in assay [5] and in assay [10] was “inactive” each time.
For the compound `O=c1onc2cnc3ccccc3n12`, the Potency result in assay [1], in assay [2], in [3], in [4], in [5] and in assay [10] was “inactive” throughout.
For the compound `COc1ccc(C(=O)NCc2cccnc2)cc1C(=O)NCc1cccnc1`, the Potency result in assay [1], in assay [2], in [3], in [4], in [5] and in [10] was “inactive” throughout.
